Values joined by “and” are separate entries in the source; they are usually repeats but may differ in a detail not shown here. Equal values may be shown once. The panel holds about 79,000 compounds, 15% with a hit somewhere; the sample as a whole holds those more often. Some compounds were tested as several samples or in several runs, with calls that do not always agree. Active and inactive are the calls of the source. Rule as the data show it: active = growth inhibition above about 70%; inactive = the rest.

The nature of the first test: NCI Yeast Anticancer Drug Screen. Data for the bub3 strain (AID 167). The following applies: S. cerevisiae bub3 mutant strain, at 50.0 µM, stronger effect = higher value. An outline of the steps:
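Part of a panel of yeast mutants defective in DNA damage repair or cell cycle regulation. Each strain is grown with compound, and inhibition is calculated relative to solvent-treated cultures.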
As for `Cc1cc(C)c(O)c(C)c1.[Hg]`, the growth inhibition is 99.3% (active).

`CC(O)C(=O)O.CC(O)C(=O)O.[Ni]` (stereo not drawn): the growth inhibition was 18.1% (inactive).

For the molecule `CC(=O)OC1C(=O)OCC23CCC4(C)OC4C2OC2CC(OC(=O)/C=C/C=C/C(=O)OCCC1C)C3(C)C21CO1` (stereo not drawn), the growth inhibition is 92.6% (active).

Take `CN1C(=O)CC[C@@]2(C)C1=CC[C@H]1[C@@H]3CC[C@H](O)[C@@]3(C)CC[C@@H]12`: the growth inhibition was 62.1% (inactive).

In the case of `CC[C@H](C)c1occ2c(O)c(C(=O)O)c(=O)cc-2c1C`, the growth inhibition is 12.2% (inactive).

Turning to `O=[N+]([O-])[O][Tl]([c]1ccccc1)[c]1ccccc1`, the growth inhibition is 51.8% (inactive).

For the molecule `CCCC[CH2][Sn]([CH2]CCCC)[CH2]CCCC.CCCC[CH2][Sn]([CH2]CCCC)[CH2]CCCC`, the growth inhibition is 98.8% (active).

Regarding `Nc1cc(Cl)ccc1C(=O)c1ccccc1Cl`, the growth inhibition was 98% (active).

Regarding `CC(Br)CN1CCOCC1` (stereo not drawn), the growth inhibition was 2.6% (inactive).

Turning to `C(CCC[Te][Te]CCCCCCOC1CCCCO1)CCOC1CCCCO1` (stereo not drawn), the growth inhibition was 68.7% (inactive).

As for `CN1CN(c2ccccc2)C2(CCN(C3Nc4ccccc4O3)CC2)C1=O` (stereo not drawn), the growth inhibition is 50.8% (inactive).

Take `[CH3][Sn]([CH3])([Cl])[c]1cc[c]([Sn]([CH3])([CH3])[Cl])cc1`: the growth inhibition was 81.3% (active).

With `O=[C-]CCCCCC[C-]=O.[C-]#[O+].[C-]#[O+].[C-]#[O+].[C-]#[O+].[Fe+6].[Fe+6].[c-]1[c-][c-][cH-][c-]1.[c-]1[c-][c-][cH-][c-]1`, the growth inhibition is 99% (active).

As for `CCOC(=O)NC(=S)[S][Sb]([S]C(=S)NC(=O)OCC)[S]c1nc2ccc(N=Nc3ccc(NS(=O)(=O)c4ccc(NC(=O)C(N5CC5)(N5CC5)N5CC5)cc4)cc3)cc2s1`, the growth inhibition is 99.3% (active).

For `CCC[N+](CCC)(CCC)CCC.N#CN=C([SH2+])[SH2+].N#CN=C([SH2+])[SH2+].[Pt+2]`, the growth inhibition was 14.1% (inactive).

Turning to `CCCCCCCC/C=C\CCCCCCCCN1CC(C(=O)[O][Pb]([CH2]C)([CH2]C)[CH2]C)CC1=O` (stereo not drawn), the growth inhibition is 23.3% (inactive).

Take `O=c1[nH]cc(Cn2cnc3ncccc3c2=O)c(=O)[nH]1`: the growth inhibition was -18.2% (inactive).

For the molecule `CC(C)(C)C1=CC(=C/C=C/c2cc(C(C)(C)C)[o+]c(C(C)(C)C)c2)C=C(C(C)(C)C)O1`, the growth inhibition is 94.3% (active).

For the molecule `S=C(S)N1CCCCC1`, the growth inhibition is 37.6% (inactive) and 99.3% (active) and -10.9% (inactive).

`CN[C@H]1C[C@@H]2O[C@@](C)([C@H]1OC)n1c3ccccc3c3c4c(c5c6ccccc6n2c5c31)C(=O)NC4`: the growth inhibition was 91.8% (active).

As to `CC(C)(C)OOC(=O)c1ccccc1`, the growth inhibition is 3.1% (inactive).

With `ClCCN(CCCl)CCN1c2ccccc2Sc2ccc3ccccc3c21`, the growth inhibition is 40.6% (inactive).

Take `CCOC(=O)c1ccccc1N`: the growth inhibition was 7.7% (inactive).

In the case of `Cn1cnc(C(=N)[Se])c1N`, the growth inhibition was 91.4% (active).

For `Cc1ccc(NP(=O)(Oc2ccccc2)N(CCCl)CCCl)cc1` (stereo not drawn), the growth inhibition was 62% (inactive).

As for `CCOC(=O)C1=C(C)NC(=O)NC1c1ccc(N(CCCl)CCCl)cc1Cl` (stereo not drawn), the growth inhibition is 92.6% (active).

For `ClC(C[n+]1ccccc1)c1ccccc1` (stereo not drawn), the growth inhibition is 26.4% (inactive) and 11.1% (inactive).

As to `CCCCCCCC1(c2ccc(N)cc2)CCC(=O)NC1=O` (stereo not drawn), the growth inhibition was 56% (inactive).

With `COC(=O)C(CCCN=C(N)N[N+](=O)[O-])NC(=O)c1ccc2c(c1O)C(=O)c1ccccc1C2=O` (stereo not drawn), the growth inhibition was 14.5% (inactive).

Turning to `Cc1cc(N(CCCl)CCCl)ccc1CN1CCCN(Cc2ccc(N(CCCl)CCCl)cc2C)C1c1ccc(N(CCCl)CCCl)cc1C`, the growth inhibition was 97.7% (active).

As for `c1ccc([CH2][Pb]([c]2ccccc2)([c]2ccccc2)[c]2ccccc2)cc1`, the growth inhibition was 99% (active).

As for `C[CH2][Sn][CH2]C.c1cc[c]([Ge]([c]2ccccc2)[c]2ccccc2)cc1.c1cc[c]([Sn]([c]2ccccc2)[c]2ccccc2)cc1`, the growth inhibition is 99.3% (active).

In the case of `CCC1(C2=CCCCC2)C(=O)NC(=S)NC1=O`, the growth inhibition was 6.05% (inactive) and 34.2% (inactive).

Turning to `N#CC(=C=N)N=C(F)C(C#N)=C(C#N)C#N`, the growth inhibition is 86.8% (active).

For `N#C[SH2+].N#C[SH2+].N#C[SH2+].N#C[SH2+].[Cu+2].c1ccc(C[P+](c2ccccc2)(c2ccccc2)c2ccccc2)cc1`, the growth inhibition is 92.9% (active).

For `CC#N.FC(F)(F)C#CC(F)(F)F.FC(F)(F)C#CC(F)(F)F.FC(F)(F)C#CC(F)(F)F.[W]`, the growth inhibition was 99.6% (active).

Consider `CC(C)c1cccc(C(C)C)c1NC(=O)C(=O)CC(=O)CC(c1ccccc1)c1c(O)c2ccccc2oc1=O` (stereo not drawn), for which the growth inhibition was 70.7% (active).

With `CCN(CCCl)c1ccc(/C=C/C2=[N+](C)c3ccccc3C2(C)C)c(C)c1`, the growth inhibition was 99.2% (active).

As to `Cc1cc(C)[n+](CCOc2ccc(/C(=C(/Cl)c3ccccc3)c3ccccc3)cc2)c(C)c1`, the growth inhibition is 90% (active).

Another test is described as follows: NCI Yeast Anticancer Drug Screen. Data for the mlh1 rad18 strain (AID 175). The following applies: S. cerevisiae mlh1 rad18 strain growth inhibition; at 5.0 µM (retest, dose inferred, filed as 0.5); stronger effect = higher value. An outline of the steps:
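Cells of a genetically altered yeast strain, deficient in DNA damage repair, were treated with compound. Their growth was then compared with that of vehicle-treated cultures to give inhibition.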
As for `Cc1cc(C)c(O)c(C)c1.[Hg]`, the growth inhibition was 98% (active).

As for `CC(O)C(=O)O.CC(O)C(=O)O.[Ni]` (stereo not drawn), the growth inhibition was -2% (inactive).

With `CC(=O)OC1C(=O)OCC23CCC4(C)OC4C2OC2CC(OC(=O)/C=C/C=C/C(=O)OCCC1C)C3(C)C21CO1` (stereo not drawn), the growth inhibition was 100% (active).

As for `CN1C(=O)CC[C@@]2(C)C1=CC[C@H]1[C@@H]3CC[C@H](O)[C@@]3(C)CC[C@@H]12`, the growth inhibition is 6% (inactive).

Consider `CC[C@H](C)c1occ2c(O)c(C(=O)O)c(=O)cc-2c1C`, for which the growth inhibition was 88% (active).

As to `O=[N+]([O-])[O][Tl]([c]1ccccc1)[c]1ccccc1`, the growth inhibition was -3% (inactive).

As for `CCCC[CH2][Sn]([CH2]CCCC)[CH2]CCCC.CCCC[CH2][Sn]([CH2]CCCC)[CH2]CCCC`, the growth inhibition was 46% (inactive).

On to `Nc1cc(Cl)ccc1C(=O)c1ccccc1Cl`, for which the growth inhibition is -4% (inactive).

Regarding `CC(Br)CN1CCOCC1` (stereo not drawn), the growth inhibition was 66% (inactive).

With `C(CCC[Te][Te]CCCCCCOC1CCCCO1)CCOC1CCCCO1` (stereo not drawn), the growth inhibition was 2% (inactive).

For `CN1CN(c2ccccc2)C2(CCN(C3Nc4ccccc4O3)CC2)C1=O` (stereo not drawn), the growth inhibition is 10% (inactive).

Consider `[CH3][Sn]([CH3])([Cl])[c]1cc[c]([Sn]([CH3])([CH3])[Cl])cc1`, for which the growth inhibition is 20% (inactive).

`O=[C-]CCCCCC[C-]=O.[C-]#[O+].[C-]#[O+].[C-]#[O+].[C-]#[O+].[Fe+6].[Fe+6].[c-]1[c-][c-][cH-][c-]1.[c-]1[c-][c-][cH-][c-]1`: the growth inhibition is 5% (inactive).

As to `CCOC(=O)NC(=S)[S][Sb]([S]C(=S)NC(=O)OCC)[S]c1nc2ccc(N=Nc3ccc(NS(=O)(=O)c4ccc(NC(=O)C(N5CC5)(N5CC5)N5CC5)cc4)cc3)cc2s1`, the growth inhibition is 80% (active).

Consider `CCC[N+](CCC)(CCC)CCC.N#CN=C([SH2+])[SH2+].N#CN=C([SH2+])[SH2+].[Pt+2]`, for which the growth inhibition was 20% (inactive).

On to `CCCCCCCC/C=C\CCCCCCCCN1CC(C(=O)[O][Pb]([CH2]C)([CH2]C)[CH2]C)CC1=O` (stereo not drawn), for which the growth inhibition is 1% (inactive).

For `O=c1[nH]cc(Cn2cnc3ncccc3c2=O)c(=O)[nH]1`, the growth inhibition is -8% (inactive).

For `CC(C)(C)C1=CC(=C/C=C/c2cc(C(C)(C)C)[o+]c(C(C)(C)C)c2)C=C(C(C)(C)C)O1`, the growth inhibition was 99% (active).

`S=C(S)N1CCCCC1`: the growth inhibition was 46% (inactive) and 31% (inactive).

In the case of `CN[C@H]1C[C@@H]2O[C@@](C)([C@H]1OC)n1c3ccccc3c3c4c(c5c6ccccc6n2c5c31)C(=O)NC4`, the growth inhibition is 98% (active).

On to `CC(C)(C)OOC(=O)c1ccccc1`, for which the growth inhibition is 26% (inactive).

On to `ClCCN(CCCl)CCN1c2ccccc2Sc2ccc3ccccc3c21`, for which the growth inhibition was 12% (inactive).

As to `CCOC(=O)c1ccccc1N`, the growth inhibition is -1% (inactive).

In the case of `Cn1cnc(C(=N)[Se])c1N`, the growth inhibition was 78% (active).

As to `Cc1ccc(NP(=O)(Oc2ccccc2)N(CCCl)CCCl)cc1` (stereo not drawn), the growth inhibition was -10% (inactive).

Consider `CCOC(=O)C1=C(C)NC(=O)NC1c1ccc(N(CCCl)CCCl)cc1Cl` (stereo not drawn), for which the growth inhibition was 3% (inactive).

With `ClC(C[n+]1ccccc1)c1ccccc1` (stereo not drawn), the growth inhibition is 10% (inactive).

Consider `CCCCCCCC1(c2ccc(N)cc2)CCC(=O)NC1=O` (stereo not drawn), for which the growth inhibition was -2% (inactive).

With `COC(=O)C(CCCN=C(N)N[N+](=O)[O-])NC(=O)c1ccc2c(c1O)C(=O)c1ccccc1C2=O` (stereo not drawn), the growth inhibition was 5% (inactive).

For the molecule `Cc1cc(N(CCCl)CCCl)ccc1CN1CCCN(Cc2ccc(N(CCCl)CCCl)cc2C)C1c1ccc(N(CCCl)CCCl)cc1C`, the growth inhibition is 21% (inactive).

As to `c1ccc([CH2][Pb]([c]2ccccc2)([c]2ccccc2)[c]2ccccc2)cc1`, the growth inhibition was 97% (active).

Take `C[CH2][Sn][CH2]C.c1cc[c]([Ge]([c]2ccccc2)[c]2ccccc2)cc1.c1cc[c]([Sn]([c]2ccccc2)[c]2ccccc2)cc1`: the growth inhibition was 99% (active).

Consider `CCC1(C2=CCCCC2)C(=O)NC(=S)NC1=O`, for which the growth inhibition was 0% (inactive).

For `N#CC(=C=N)N=C(F)C(C#N)=C(C#N)C#N`, the growth inhibition is 25% (inactive).

In the case of `N#C[SH2+].N#C[SH2+].N#C[SH2+].N#C[SH2+].[Cu+2].c1ccc(C[P+](c2ccccc2)(c2ccccc2)c2ccccc2)cc1`, the growth inhibition is 45% (inactive).

`CC#N.FC(F)(F)C#CC(F)(F)F.FC(F)(F)C#CC(F)(F)F.FC(F)(F)C#CC(F)(F)F.[W]`: the growth inhibition was 95% (active).

`CC(C)c1cccc(C(C)C)c1NC(=O)C(=O)CC(=O)CC(c1ccccc1)c1c(O)c2ccccc2oc1=O` (stereo not drawn): the growth inhibition was 7% (inactive).

`CCN(CCCl)c1ccc(/C=C/C2=[N+](C)c3ccccc3C2(C)C)c(C)c1`: the growth inhibition is -1% (inactive).

Take `Cc1cc(C)[n+](CCOc2ccc(/C(=C(/Cl)c3ccccc3)c3ccccc3)cc2)c(C)c1`: the growth inhibition was 82% (active).

The values are drawn from PubChem BioAssay (NCI).
